Results as given in PubChem BioAssay (NCI).
Where “and” joins values, the source holds several entries; their conditions need not be identical. Equal entries are not always repeated. This is part of a sample that, as a whole, favours compounds with a hit. Of some 79,000 tested, about 15% had one in any assay. The source holds several records for some structures; these can differ, active in one and inactive in another. Calls of active or inactive are those of the source. Cut-off read from the data, not from the text of the source: active = growth inhibition above about 70%; inactive = the rest.

Tests used:
[1] = NCI Yeast Anticancer Drug Screen. Data for the wt1 strain (AID 149);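 note: 0% = growth of vehicle-treated wt1 cultures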; settings: S. cerevisiae wt1 strain (SPY 50644) growth inhibition, stronger effect = higher value
Procedure, shortened: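 wt1 strain grown with compound or vehicle; inhibition taken from the growth difference.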

[2] = NCI Yeast Anticancer Drug Screen. Data for the rad50EPP+ strain (AID 151);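 note: 0% = growth of vehicle-treated control cultures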; settings: S. cerevisiae rad50 mutant strain, stronger effect = higher value
Procedure, shortened: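 Compounds were applied to the rad50EPP+ yeast strain, which bears a defined DNA repair alteration, and growth inhibition was determined relative to vehicle-treated cultures.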

[3] = NCI Yeast Anticancer Drug Screen. Data for the rad50 strain (AID 155);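 note: 0% = growth of vehicle-only cultures of the same strain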; settings: S. cerevisiae rad50 strain growth inhibition, stronger effect = higher value
Procedure, shortened: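 DNA repair mutant yeast, compound exposure, growth read-out; inhibition is taken relative to vehicle.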

[4] = NCI Yeast Anticancer Drug Screen. Data for the mec2-1 strain (AID 157); settings: S. cerevisiae mec2-1 strain, stronger effect = higher value
Procedure, shortened: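 Strain: mec2-1 (DNA repair/cell cycle alteration). Compound exposure, then growth measured; inhibition expressed relative to vehicle.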

[5] = NCI Yeast Anticancer Drug Screen. Data for the rad14 strain (AID 159);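 note: 0% = growth of vehicle-treated control cultures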; settings: S. cerevisiae rad14 strain growth inhibition, stronger effect = higher value
Procedure, shortened: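 DNA repair-defective yeast, compound-exposed; % growth inhibition derived by comparison with vehicle-treated controls.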

[6] = NCI Yeast Anticancer Drug Screen. Data for the sgs1 mgt1 strain (AID 161);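 note: 0% = growth of cultures given vehicle only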; settings: S. cerevisiae sgs1 mgt1 strain, stronger effect = higher value
Procedure, shortened: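 Test agents were incubated with a DNA-repair-mutant yeast strain. Growth was then read and compared against vehicle-treated controls.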

[7] = NCI Yeast Anticancer Drug Screen. Data for the CLN2oe strain (AID 163);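 note: 0% = growth of vehicle-only control cultures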; settings: S. cerevisiae CLN2oe strain, stronger effect = higher value
Procedure, shortened: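 Growth of a genetically modified yeast strain is measured after compound exposure and compared with cultures given vehicle alone.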

[8] = NCI Yeast Anticancer Drug Screen. Data for the cln2 rad14 strain (AID 165);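 note: 0% = growth equal to vehicle treated cultures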; settings: S. cerevisiae cln2 rad14 strain, stronger effect = higher value
Procedure, shortened: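 Compounds are applied to the cln2 rad14 yeast strain, and growth is then compared with that of vehicle-treated cultures to give inhibition.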

[9] = NCI Yeast Anticancer Drug Screen. Data for the wt2 strain (AID 169);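 note: 0% = growth of vehicle-treated yeast cultures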; settings: S. cerevisiae wt2 strain growth inhibition, stronger effect = higher value
Procedure, shortened: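 This strain belongs to a panel of yeast strains with defined genetic alterations in DNA damage repair or cell cycle control. Compounds are applied, and growth inhibition is measured against vehicle-treated cultures.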

[10] = NCI Yeast Anticancer Drug Screen. Data for the sgs1 strain (AID 173);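 note: 0% = growth of vehicle-only control cultures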; settings: S. cerevisiae sgs1 mutant, stronger effect = higher value
Procedure, shortened: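 Growth of a yeast strain bearing a defined genetic alteration is measured after compound treatment. Inhibition is expressed relative to vehicle-only controls.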

[11] = NCI Yeast Anticancer Drug Screen. Data for the mlh1 rad18 strain (AID 175); settings: S. cerevisiae mlh1 rad18 strain growth inhibition, stronger effect = higher value
Procedure, shortened: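 Read-out is yeast growth inhibition, calculated against vehicle-only controls. The compound was applied to a strain engineered with DNA damage repair alterations.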

[12] = NCI Yeast Anticancer Drug Screen. Data for the rad18 strain (AID 177); settings: S. cerevisiae rad18 mutant growth inhibition, stronger effect = higher value
Procedure, shortened: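 Growth of the mutant yeast strain after compound exposure, normalised to vehicle-only cultures.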

[13] = NCI Yeast Anticancer Drug Screen. Data for the bub3 strain (AID 167); settings: S. cerevisiae bub3 mutant strain, stronger effect = higher value
Procedure, shortened: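 In this screen, a yeast mutant lacking normal mitotic checkpoint function is challenged with compound. Relative growth versus vehicle gives the inhibition value.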

[14] = NCI Yeast Anticancer Drug Screen. Data for the mlh1 strain (AID 171);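 note: 0% = growth of vehicle-treated control cultures of the same strain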; settings: S. cerevisiae mlh1 strain growth inhibition, stronger effect = higher value
Procedure, shortened: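 Growth of the mutant yeast strain after compound exposure, expressed as inhibition relative to vehicle-only controls.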

[15] = at 5.0 µM (retest, dose inferred, filed as 0.5)
[16] = at 50.0 µM (retest, dose inferred, filed as 5.0)

Measured: growth inhibition

COc1cc(C(C)(C)C)cc(OC)c1C(O)(c1c(OC)cc(C(C)(C)C)cc1OC)c1c(OC)cc(C(C)(C)C)cc1OC
active: [1]; at 11.0 µM 93% | [1]; at 33.0 µM 94% | [1]; at 100.0 µM 91% | [2]; at 11.0 µM 87% | [2]; at 33.0 µM 92% | [2]; at 100.0 µM 83% | [3]; at 11.0 µM 92% | [3]; at 33.0 µM 93% | [3]; [16] 94% | [3]; at 50.0 µM 78% | [3]; at 100.0 µM 88% | [4]; [15] 81% | [4]; at 11.0 µM 90% | [4]; at 33.0 µM 94% | [4]; [16] 96% | [4]; at 50.0 µM 79.7% | [4]; at 100.0 µM 90% | [5]; at 11.0 µM 88% | [5]; at 33.0 µM 91% | [5]; at 100.0 µM 86% | [6]; [16] 97% | [6]; at 50.0 µM 80.1% | [7]; at 11.0 µM 87% | [7]; at 33.0 µM 93% | [7]; at 100.0 µM 89% | [8]; [16] 96% | [8]; at 50.0 µM 77.3% | [9]; at 11.0 µM 92% | [9]; at 33.0 µM 94% | [9]; at 100.0 µM 82% | [10]; at 11.0 µM 95% | [10]; at 33.0 µM 95% | [10]; at 100.0 µM 89% | [11]; [16] 93% | [11]; at 50.0 µM 76.1% | [12]; at 11.0 µM 93% | [12]; at 33.0 µM 94% | [12]; at 100.0 µM 87%
inactive: [1]; at 1.2 µM 4% | [1]; at 3.7 µM 42% | [2]; at 1.2 µM -1% | [2]; at 3.7 µM 14% | [3]; at 1.2 µM 25% | [3]; at 3.7 µM 30% | [3]; [15] 33% | [4]; at 1.2 µM -22% | [4]; at 3.7 µM 32% | [5]; at 1.2 µM -24% | [5]; at 3.7 µM -28% | [6]; [15] 13% | [7]; at 1.2 µM 31% | [7]; at 3.7 µM 45% | [8]; [15] 47% | [9]; at 1.2 µM -17% | [9]; at 3.7 µM 15% | [10]; at 1.2 µM -3% | [10]; at 3.7 µM 4% | [11]; [15] 15% | [12]; at 1.2 µM -4% | [12]; at 3.7 µM 10%

CNC(=O)OCc1c(COC(=O)NC)c(C)n(-c2ccc(Cl)c(Cl)c2)c1C
inactive: [1]; at 1.2 µM -51% | [1]; at 3.7 µM -53% | [1]; at 11.0 µM -54% | [2]; at 1.2 µM -23% | [2]; at 3.7 µM -19% | [2]; at 11.0 µM -25% | [2]; at 33.0 µM -18% | [2]; at 100.0 µM 65% | [3]; at 1.2 µM -37% | [3]; at 3.7 µM -34% | [3]; [15] 25% | [3]; at 11.0 µM -16% | [4]; at 1.2 µM -27% | [4]; at 3.7 µM -22% | [4]; [15] 23% | [4]; at 11.0 µM -26% | [5]; at 1.2 µM -38% | [5]; at 3.7 µM -16% | [5]; at 11.0 µM 25% | [7]; at 1.2 µM -30% | [7]; at 3.7 µM -4% | [7]; at 11.0 µM -1% | [7]; at 33.0 µM 46% | [8]; [15] 7% | [8]; [16] -10% | [13]; at 1.2 µM -31% | [13]; at 3.7 µM -36% | [13]; [15] 8% | [13]; at 11.0 µM -21% | [13]; [16] 9% | [9]; at 1.2 µM -48% | [9]; at 3.7 µM -37% | [9]; at 11.0 µM -58% | [14]; at 1.2 µM -26% | [14]; at 3.7 µM -10% | [14]; at 11.0 µM 10% | [10]; at 1.2 µM 3% | [10]; at 3.7 µM -4% | [10]; at 11.0 µM 1% | [11]; [15] 39%
active: [1]; at 33.0 µM 97% | [1]; at 100.0 µM 99% | [3]; at 33.0 µM 97% | [3]; [16] 97% | [3]; at 50.0 µM 89.6% | [3]; at 100.0 µM 97% | [4]; at 33.0 µM 98% | [4]; [16] 98% | [4]; at 50.0 µM 90.8% | [4]; at 100.0 µM 99% | [5]; at 33.0 µM 98% | [5]; at 100.0 µM 98% | [7]; at 100.0 µM 94% | [8]; at 50.0 µM 84.5% | [13]; at 33.0 µM 97% | [13]; at 50.0 µM 87% | [13]; at 100.0 µM 98% | [9]; at 33.0 µM 91% | [9]; at 100.0 µM 97% | [14]; at 33.0 µM 97% | [14]; at 100.0 µM 97% | [10]; at 33.0 µM 97% | [10]; at 100.0 µM 98% | [11]; [16] 98% | [11]; at 50.0 µM 92.3%

COc1ccc2[nH]c3c(C)c4cc[n+](C)cc4c(C)c3c2c1
41% (inactive) and 82% (active): [12]; at 100.0 µM
active: [2]; at 11.0 µM 70% and 73% | [2]; at 33.0 µM 73% and 82% | [2]; at 100.0 µM 87% and 89% | [3]; at 33.0 µM 78% and 88% | [3]; [16] 85% and 82% | [3]; at 100.0 µM 92% and 94%
inactive: [1]; at 1.2 µM 18% and 15% | [1]; at 3.7 µM 45% and 16% | [1]; at 11.0 µM 45% and 26% | [1]; at 33.0 µM 43% and 41% | [1]; at 100.0 µM 43% and 63% | [2]; at 1.2 µM 39% and 24% | [2]; at 3.7 µM 64% and 62% | [3]; at 1.2 µM 22% and 7% | [3]; at 3.7 µM 35% and 34% | [3]; [15] 29% and 31% | [3]; at 11.0 µM 60% | [3]; at 50.0 µM 31.6% and 64.8% | [4]; at 1.2 µM 15% and 23% | [4]; at 3.7 µM 45% and 18% | [4]; [15] 9% and 3% | [4]; at 11.0 µM 53% and 27% | [4]; at 33.0 µM 44% and 36% | [4]; [16] 44% and 16% | [4]; at 50.0 µM 21.2% and 56.6% | [4]; at 100.0 µM 53% and 61% | [5]; at 1.2 µM 0% and 6% | [5]; at 3.7 µM 17% and 15% | [5]; at 11.0 µM 25% | [5]; at 33.0 µM 27% and 40% | [5]; at 100.0 µM 36% and 61% | [6]; [15] 18% and 28% | [6]; [16] 41% and 52% | [6]; at 50.0 µM 45.8% and 36.4% | [7]; at 1.2 µM 45% and -9% | [7]; at 3.7 µM 45% and 0% | [7]; at 11.0 µM 55% and -5% | [7]; at 33.0 µM 50% and 20% | [7]; at 100.0 µM 40% and 66% | [8]; [15] 2% and 24% | [8]; [16] 25% and 30% | [8]; at 50.0 µM 39.2% and 23.3% | [9]; at 1.2 µM -13% and -31% | [9]; at 3.7 µM -14% and -11% | [9]; at 11.0 µM -15% and -11% | [9]; at 33.0 µM -13% and 14% | [14]; at 1.2 µM 34% and 19% | [14]; at 3.7 µM 34% and 35% | [14]; at 11.0 µM 41% | [14]; at 33.0 µM 56% | [11]; [15] 23% and 19% | [11]; [16] 52% and 32% | [11]; at 50.0 µM 56.5% | [12]; at 1.2 µM 23% and 27% | [12]; at 3.7 µM 40% and 35% | [12]; at 11.0 µM 38% | [12]; at 33.0 µM 45% and 44%
46% (inactive) and 77% (active): [14]; at 100.0 µM
11% (inactive) and 73% (active): [9]; at 100.0 µM
